# Assay outcomes as filed in PubChem.
# Most compounds without a hit are left out; they make up all but 7.6% or so of the library.
# ELG1 DNA repair: inhibitors of ELG1-dependent DNA repair in HEK293T cells; HEK293T ELG1-luciferase reporter, luminescence, 16 h; DNA damage induced by 5-fluorouridine; Potency, µM (highest dose often 46.1 µM), for inactives: top-dose activity change, negative = inhibition, hits mostly inhibitors; 2.3% of 330,000 active; also: potency is read from the fitted curve at half-maximal effect; % is scaled to controls: 0 for no effect and ±100 for the full control effect; nearly all actives have a fitted effect of over 55% in size
#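 Overnight (16 hr) co-exposure of 2,000 cells/well to 5-fluorouridine and compound at 37 °C preceded detection. Luciferase was quantified via ONE-Glo luminescence; loss of signal denotes inhibition.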
# RORg inh: blocks mouse ROR gamma transcriptional activity; P51450; Drosophila S2 Gal4-RORgamma UAS-luciferase reporter, 20 h; Potency, µM (doses to about 53.6 µM), for inactives: top-dose activity change, negative = inhibition, hits mostly inhibitors; 5.4% of 310,000 active; AID 2551; also: potency is read from the fitted curve at half-maximal effect; % is scaled to controls: 0 for no effect and ±100 for the full control effect; nearly all actives have a fitted effect of over 60% in size
# Target sequence (P51450 whole entry, looked up, the tested form may be a part): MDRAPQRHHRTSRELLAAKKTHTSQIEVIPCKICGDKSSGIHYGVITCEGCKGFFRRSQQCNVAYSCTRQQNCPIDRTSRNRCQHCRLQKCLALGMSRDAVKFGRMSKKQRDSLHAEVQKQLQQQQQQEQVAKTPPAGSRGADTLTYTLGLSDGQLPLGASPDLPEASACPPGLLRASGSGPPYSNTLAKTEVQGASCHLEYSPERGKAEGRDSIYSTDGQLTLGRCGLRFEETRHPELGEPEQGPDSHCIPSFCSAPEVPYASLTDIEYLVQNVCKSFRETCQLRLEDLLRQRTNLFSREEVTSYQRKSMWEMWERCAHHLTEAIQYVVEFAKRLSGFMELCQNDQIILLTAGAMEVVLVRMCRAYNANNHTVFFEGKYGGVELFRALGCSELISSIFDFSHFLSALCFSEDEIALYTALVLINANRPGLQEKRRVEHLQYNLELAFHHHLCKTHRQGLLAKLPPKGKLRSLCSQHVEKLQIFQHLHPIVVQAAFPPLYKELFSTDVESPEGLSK
#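 Stable Schneider cell line, Gal4 DNA-binding domain fused to ROR gamma, UAS-luciferase. Cmpd 1 hr RT → CuSO4 700 uM final → 20 hr RT → luciferase reagent 10 min → luminescence.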
# Giardia kill: Giardia lamblia killing. AID 540267. 0.15% of 340,000 active. activity change, % at 7.66 µM, hits read low. Giardia lamblia trophozoite viability; in the data active = activity change below about -80%; inconclusive = between about -30% and that limit;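 also: parasites exposed to compound for two days anaerobically before the ATP read; % is scaled to controls: 0 for no effect and ±100 for the full control effect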
#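 Media and compound were dispensed first, then trophozoites at 100 cells/well; plates sat 48 hrs at 37 deg C without oxygen before ATP luminescence reagent was added and read after 15-30 min at room temperature.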
# p53 reactivator: restores transcriptional activity of mutant p53. 0.063% of 320,000 active. AID 504706. Potency, µM (titrated, usually from 92.2 µM), inactives show at the top dose activity change, positive = activation, hits mostly activators. H1299 p53-A138V BP100-luciferase reporter, luminescence, 24 h; also: potency is read from the fitted curve at half-maximal effect; % of control where 0% means no effect; nearly all actives have a fitted effect of over 45% in size
#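 H1299 (p53-null), stable ts p53-A138V + BP100-Luc; 1000 cells/well, Opti-MEM/10% FBS; cpd 4 pt, 1:5; 24 h, 37 deg C, 5% CO2; detection reagent 10 min RT; luminescence.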
# VP16 counter: Gal4-VP16 reporter inhibition counter-screen | Drosophila S2 Gal4-VP16 UAS-luciferase, luminescence, 20 h | 3.5% of 310,000 active | Potency, µM (series often up to 53.6 µM), for inactives: top-dose activity, negative = inhibition, usual class: inhibitors;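 also: Gal4-VP16 expression switched on by copper sulfate through the metallothionein promoter; potency is read from the fitted curve at half-maximal effect; % is scaled to controls: 0 for no effect and ±100 for the full control effect; nearly all actives have a fitted effect of over 50% in size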
# BRCA1 expr up: activators of BRCA1 expression | MCF7-BRCA1-FFLuc reporter, luminescence, 48 h; response scale: scaled: vehicle 0%, 10 µM genistein 100% | Potency, µM (series often up to 46.1 µM), inactives show at the highest dose activation, hits mostly activators | 1.1% of 380,000 active; also: potency is read from the fitted curve at half-maximal effect; nearly all actives have a fitted effect of over 80% in size
#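 Using MCF7 cells harboring a BRCA1 firefly luciferase reporter, plated 2 h before compound pinning, the screen measured luminescence after 48 h incubation. Responses were normalized to DMSO and 10 microM genistein, then fitted for concentration-effect.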
# The depositor's hits bear a star; ? = inconclusive; . = not tested or not shown; [ ] = dose if it differs, or a comment. Unless noted, calls follow the shape of the dose curve; as a rule, active = well fitted curve in the direction sought with a large enough effect; inconclusive = small, poorly fitted or top-dose-only effect, or another doubt; inactive = no such curve, though single readings can be large; an effect the other way counts as inactive or inconclusive.
SMILES,ELG1 DNA repair,RORg inh,Giardia kill,p53 reactivator,VP16 counter,BRCA1 expr up
COCCn1c(=S)[nH]c2cc(C(=O)N3CCN(c4cccc(Cl)c4)CC3)ccc2c1=O,?,11µM*,11,-3%,?,-29%
CC1CC(C)CN(C(=S)Nc2ccc3nc4n(c(=O)c3c2)CCCCC4)C1 (configuration not stated),?,?,14,-10%,?,-16%
Cn1nc(C(=O)Nc2nc(-c3ccccn3)cs2)c2ccccc2c1=O,?,.,-8,3%,.,-65%
O=C(CSc1nc2ccccc2s1)NNC(=S)Nc1ccc(Cl)cc1,-2%,5µM*,4,-6%,8.9µM*,-11%
Cc1ccc(S(=O)(=O)N2CCOCC2)cc1C(=O)Nc1ccccc1F,0%,.,13,.,.,-8%
CCC(c1nnc(SCC(=O)Nc2nnc(-c3ccccc3)o2)o1)N(C)C (configuration not stated),13%,13µM*,-6,46%,?,0%
COCCN1CN(S(=O)(=O)c2cccc(Cl)c2)c2nc3ccccc3nc21,-1%,22%,42,3%,6%,0%
CCOC(=O)c1sc(-c2ccc(Br)cc2)cc1N,?,44%,11,10%,-12%,7.1µM*
Cn1c(=O)n(C)c2cc([N+](=O)[O-])c(N3CCN(C(=O)c4ccc(F)cc4)CC3)cc21,?,20%,-4,2%,-3%,-32%
CCOC(=O)C1=C(C)C(c2cccc(Oc3ccccc3)c2)NC(=S)N1 (configuration not stated),26µM*,7.1µM*,33,-6%,18µM*,-52%
COC(=O)c1c(NC(=O)CSc2ncnc3ccccc23)sc(C)c1C,.,.,-24,.,.,-16%
CCN(CC)C(=S)NC(=O)Cc1ccccc1,10%,6.3µM*,3,0%,?,-9%
O=C(O)c1ccc(S(=O)(=O)NCC2CCCCC2)cc1,-5%,4%,4,-1%,-6%,-17%
Clc1ccc(/C=N\Nc2ccccc2)cc1,1%,1%,22,17%,18%,-2%
CCOC(=O)c1c(CSc2nc(C)cc(C)c2C#N)n(C)c2cc(Br)c(OC(C)=O)cc12,?,-3%,-10,-2%,-1%,-24%
CNC(=S)Nc1ccc(Nc2ccccc2)cc1,?,11µM*,1,20%,-2%,48%
CCNc1nc(NCC)nc(N/N=C/c2ccc([N+](=O)[O-])o2)n1,0%,?,-82*,5%,-10%,-52%
Cc1ccc2c(Cl)c(C(=O)Nc3cccnc3)sc2c1,8.2µM*,-10%,-10,25%,-10%,-3%
CCCC(=O)Nc1nnc(/C=C/c2ccccc2)s1,?,-6%,-11,23%,9%,90%
CC(C)(C)OC(=O)N1CCNc2ccccc2C1,14%,4µM*,-8,1%,?,18%
COc1ccc(N(CC(=O)Nc2ccc3c(c2)OCO3)S(=O)(=O)c2ccccc2)c(OC)c1,15µM*,6%,3,-4%,2%,-52%
CC(C)NC(=O)c1cccc2c(-c3ccc(F)c(F)c3)coc12,.,.,.,.,.,1µM*
CC(=O)c1cccc(Nc2ncnc3ccc(Br)cc23)c1,18µM*,3%,5,-5%,7%,-49%
O/C(=C\c1ccc2ccccc2n1)c1ccc(O)cc1O,?,2.8µM*,?,-3%,8.9µM*,?
COc1ccc(C2c3ccc(O)cc3Oc3ncn(Cc4ccco4)c(=N)c32)cc1OC (configuration not stated),0%,1%,3,-8%,-2%,-11%
SMILES,ELG1 DNA repair,RORg inh,Giardia kill,p53 reactivator,VP16 counter,BRCA1 expr up
COc1ccc(CCNC(=O)CSc2ccc3nnc(CCNC(=O)c4ccc(C)cc4)n3n2)cc1OC,.,.,-3,.,.,10%
O=C(NC(=S)Nc1cccc(NC(=S)NC(=O)c2ccccc2)c1)c1ccccc1,.,.,6,.,.,2%
N#CC(C#N)=C1C=CC=CN1/C(=C\c1ccccc1)C(=O)c1cccs1,-14%,14%,5,-4%,?,-10%
COc1cccc(C(=O)NCCSc2c(C)[nH]c3ccccc23)c1OC,23µM*,39%,-8,-6%,-4%,-55%
Cc1c(CCC(=O)NCC(=O)O)c(=O)oc2cc3occ(-c4ccccc4)c3cc12,-4%,-27%,-10,-7%,?,-10%
C(=N\n1cnc2ccccc21)/c1cccnc1,?,35%,0,6%,-19%,72%
Cc1cccc(NC2=C/C(=N/S(=O)(=O)c3cccs3)c3ccccc3C2=O)c1,4.1µM*,1%,0,10%,-3%,-89%
CC(C)Sc1nnc(CNC(=O)C23CC4CC(CC(C4)C2)C3)n1Cc1ccccc1,-14%,-40%,-5,-14%,-8%,-17%
O=C1CNC(=S)N1c1nc(-c2ccccc2)cs1,?,3.2µM*,21,10µM*,?,-41%
C(=N\N1CCN(C2c3ccccc3-c3ccccc32)CC1)/c1ccccn1,-1%,7.1µM*,0,-5%,?,-42%
Cc1ccc(CNC(=O)CO/N=C/c2ccc(C(C)(C)C)cc2)cc1,-17%,-7%[10 µM],2,10%,7.9µM*,-51%
O=C(O)CC/C(=N/Nc1ncc(C(F)(F)F)cc1Cl)C(=O)O,?,13µM*,8,0%,?,-16%
CCCCCCC(=O)N1CCC(c2nc3c(nnn3Cc3ccccc3Cl)c(=O)[nH]2)CC1,?,7.1µM*,22,-31%,16µM*,-27%
S=C(NCc1ccco1)Nc1ccc(Br)cc1Cl,10%,13µM*,-17,27%,-25%,10µM*
COC(=O)c1ccccc1S(=O)(=O)Oc1ccc(-c2ccc(C(=O)O)cc2)cc1,8%,13%,-13,1%,20%,-6%
CCOC(=O)c1c(C)[nH]c(C(=O)OCC(O)=C(C#N)c2nc3ccccc3[nH]2)c1C,.,.,-9,.,.,-28%
COC(=O)[C@@H]1CC[C@H](C)[C@@H](c2ccc(C)cc2)N1C(=O)c1ccc(/C=N/O[C@@H](C)CN2CCCCc3nc(C)c(C)cc32)cc1,?,?,.,14%,20µM*,.
NS(=O)(=O)c1ccc(NS(=O)(=O)c2ccc(Br)cc2)cc1,-1%,-10%,-1,-4%,-9%,-13%
Cc1ccccc1OCC(=O)N/N=C/c1cn(Cc2ccccc2)c2ccccc12,7%,18µM*,-2,3%,?,-51%
